12-LOX inh – ALOX12 (human) lipoxygenase inhibition | purified 12hLO, xylenol orange hydroperoxide absorbance | Potency, µM (top dose mostly 108 µM), without a hit: at the top dose activity change, negative = inhibition, usual class: inhibitors | 580,000 tested, 1.1% active | AID 1671190; note: % is set by controls: 0 for no effect and ±100 for the full control effect
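Hydroperoxide product was detected by ferrous iron/xylenol orange as the 573 to 405 nm absorbance ratio. Arachidonic acid at 40 uM (final) was turned over for 30 min at room temperature by 150 nM human 12hLO, pH 7.0 Hepes buffer, after 15 min compound preincubation.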
Sfp inh – Sfp phosphopantetheinyl transferase inhibition; Biochemical Sfp PPTase activity, qHTS; Potency, µM, inactives show largest response in the series, negative = inhibition, usual class: inhibitors; 310,000 tested, 3.5% active;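 note: the enzyme is Sfp with the accession as filed and its product quenches rhodamine fluorescence; 0% = enzyme reaction without inhibitor and -100% = no enzyme wells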
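Sfp 15 nM + cpd, 15 min RT; start w/ rhodamine-CoA 5 uM, BHQ-2-YbbR 12.5 uM (final); 50 mM Hepes pH 7.6, 10 mM MgCl2, 0.01% NP-40, 0.01% BSA; read 525/598 nm at 0 and 30 min.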
G9a block – inhibitors of human histone lysine methyltransferase G9a; G9a H3K9 monomethylation, AlphaScreen, 2 h; 350,000 tested, 8.8% active; Potency, µM (highest dose often 102 µM), for the others: at the highest dose activity, negative = inhibition, most hits filed as inhibitors; Q96KQ7; note: % is set by controls: 0 for no effect and ±100 for the full control effect; nearly all actives have a fitted effect of over 75% in size
Target sequence (Q96KQ7 913-1193 limits assumed): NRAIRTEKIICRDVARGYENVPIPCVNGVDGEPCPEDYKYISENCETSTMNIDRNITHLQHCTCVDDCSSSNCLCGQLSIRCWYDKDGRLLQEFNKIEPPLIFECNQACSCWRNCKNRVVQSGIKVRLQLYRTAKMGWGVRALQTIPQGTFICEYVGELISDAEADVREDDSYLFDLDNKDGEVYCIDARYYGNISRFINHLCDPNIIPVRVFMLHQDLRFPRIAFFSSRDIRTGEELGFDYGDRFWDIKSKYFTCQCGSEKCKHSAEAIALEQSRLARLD
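G9a (20 nM) preincubated 15 min RT with compounds, then 500 nM biotinylated H3K9 peptide and 20 uM SAM added; 2 h RT reaction. Monomethyl-H3K9 product detected by AlphaScreen with anti-H3K9me1 antibody, streptavidin donor and anti-rabbit IgG acceptor beads.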
GRP78 ERSR act – ER stress response induction in glioma; 420,000 tested, 0.02% active; AID 602332; Potency, µM, inactives show top-dose activation, most hits filed as activators; U87-MG GRP78 promoter luciferase reporter, 16 h; note: series mostly up to about 76 µM; % of control where 0% means no effect; nearly all actives have a fitted effect of over 35% in size
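Stably transfected U87-MG glioma cells carrying a GRP78-based luciferase sensor; 16 h compound incubation. Luminescence end-point read 10 min after Bright-Glo addition at room temperature.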
VDR inhibitor – blocks the human vitamin D receptor; P11473; VDR-SRC2-3 peptide fluorescence polarization, 2 h; Potency, µM, inactives show max response, negative = inhibition, hits mostly inhibitors; 400,000 tested, 0.93% active; AID 504847; note: % is set by controls: 0 for no effect and ±100 for the full control effect
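Signal is fluorescence polarization, reporting how far test compounds block the interaction of VDR with the SRC2-3 coregulator peptide after a 2 h room-temperature incubation.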
Numbers without * were called inactive; ? = inconclusive; · = no result shown; [ ] = remark or other dose. This is one part of a sample in which hits are shown more often than they occur. Calls come from the whole dose curve; as a rule, active = well fitted curve in the direction sought with a large enough effect; inconclusive = small, poorly fitted or top-dose-only effect, or another doubt; inactive = no such curve, though single readings can be large; an effect the other way counts as inactive or inconclusive. Potency is the fitted concentration of half-maximal effect.

SMILES | 12-LOX inh | Sfp inh | G9a block | GRP78 ERSR act | VDR inhibitor
COC(=O)N1CCc2nc(C(C)C)nc(-c3ccc(OC)cc3)c2CC1 | 13% | · | · | · | ·
CN(C)S(=O)(=O)c1ccc(-c2nc(C#N)c(N3CCN(c4ccccc4)CC3)o2)cc1 | 8% | · | · | · | ·
Cc1ccc2[nH]c(-c3cccc(N)c3)cc2c1 | 0% | 18% | 50µM* | -15% | 1%
COc1ccc(-c2cc(C3CCN(Cc4cccc(C(F)(F)F)c4)CC3)[nH]n2)cc1 | ? | 11% | ? | 1% | -2%
CC12CCC(C(=O)N(CSC(=S)N/N=C\c3ccccc3O)C1=O)C2(C)C (stereo unspecified) | 0% | 38% | 4.5µM* | -4% | -3%
Cc1cnc(C(=O)OCC(=O)c2ccccc2)cn1 | -10% | · | ? | 1% | 11%
CCc1noc(C)c1C(=O)Nc1sc(Cc2ccccc2)cc1C(=O)OC | 2% | · | · | · | ·
O=C(c1cccs1)N1CCN(CCCc2ccccc2)CC1 | ? | -17% | 32µM* | 1% | 11%
COc1ccc(N2CCN(C(=O)CCC(=O)NNc3nc4ccccc4c4nc(C)nn34)CC2)cc1 | 16% | 16% | 22µM* | 0% | -10%
O=C(NCc1nnc(SCC(=O)N2CCCC2)o1)c1ccc(F)cc1 | -1% | 20% | 110% | -5% | -2%
Cc1ccc(C([O-])=C(C(=S)NCc2ccccc2)[n+]2cccc(CO)c2)cc1[N+](=O)[O-] | -14% | · | · | 0% | ?
CCc1nc(-c2ccccc2)c2ccccn12 | 1% | 28µM* | 16µM* | -6% | -8%
N#CCCn1c(SCC(=O)Nc2ccc(C(N)=O)cc2)nc2ccccc21 | 6% | · | · | · | ·
Cc1cccc2sc(NC(=O)C3CCN(S(=O)(=O)c4cc([N+](=O)[O-])ccc4Cl)CC3)nc12 | 40µM* | -11% | 7.9µM* | -5% | -11%
COc1ccc(-c2nc3cc(NC(=O)c4ccccc4I)ccc3o2)cc1 | 32% | · | · | · | ·
O=S(=O)(Nc1cc(S(=O)(=O)N2CCOCC2)ccc1O)c1ccc2c(c1)OCCCO2 | ? | · | 1.3µM* | -6% | 25µM*
CCc1cc2c(=O)n(Cc3ccccc3)c(SC3CCOC3=O)nc2s1 (stereo unspecified) | -3% | -6% | -44% | 5% | -1%
COc1ccccc1C(C)Nc1ccc(S(=O)(=O)N2CCN(C)CC2)cc1[N+](=O)[O-] (stereo unspecified) | -23% | · | ? | -3% | -8%
O=[N+]([O-])c1ccc2nc(SCc3cn4ccccc4n3)[nH]c2c1 | 18% | 11% | 10µM* | 6% | 3%
Cc1ccc(-c2nc3sccn3c2Nc2ccc(C)c(C)c2)cc1 | ? | · | 11µM* | 2% | -1%
CNc1nc(-c2ccoc2)nc2ccccc12 | 35µM* | 9% | 3%[0.501 µM] | 1% | ?
COc1ccc(-c2cnc3c(NC=O)cc(-c4ccccc4OC)cn23)cc1OC | 6.3µM* | · | · | -3% | ·
COc1ccccc1N=C1NN=C(c2ccc3c(c2)CC(C)N3S(C)(=O)=O)CS1 (stereo unspecified) | 15% | · | · | · | ·
CN(CC(=O)Nc1cccc(F)c1)C(=O)c1ccc(N2CCCCCC2)c([N+](=O)[O-])c1 | -25% | · | ? | -2% | 3%
COc1ccc(N/N=C(\C#N)C(=N)N2CCOCC2)cc1 | 8% | -8% | 28µM* | -2% | -11%
SMILES | 12-LOX inh | Sfp inh | G9a block | GRP78 ERSR act | VDR inhibitor
Cc1ccc(CN(C)C(=O)c2cc(Br)c(Br)s2)o1 | ? | 79µM* | 45µM* | -3% | -10%
O=C(CSc1nccc(=O)[nH]1)N1N=C2/C(=C/c3ccco3)CCCC2C1c1ccco1 (stereo unspecified) | ? | 10µM* | ? | 3% | -10%
Cc1ccc(-n2c(=O)c3ccc(C(=O)NCc4ccco4)cc3n(Cc3ccccc3Cl)c2=O)cc1 | -25% | · | 1.6µM* | -4% | 3%
COc1ccccc1C(=O)NNC(=O)c1cccc([N+](=O)[O-])c1 | 0% | 7% | · | -2% | -1%
COc1cccc(C(=O)Nc2nc3c(s2)CCCC3)c1 | ? | · | 10µM* | -7% | 3%
O=C(Cc1ccccc1Cl)Nc1cc(S(=O)(=O)N2CCOCC2)ccc1N1CCOCC1 | 131% | · | 3.5µM* | 0% | 0%

Screens (PubChem)
